High-throughput results: PubChem, National Center for Advancing Translational Sciences (NCATS)
Sampled rows, rich in hits. Any-hit rate of the full collection: about 7.1%.
ATXN2 expr inh – inhibitors of ATXN2 expression; HEK-293 ATXN2-luciferase reporter, luminescence, 24 h; Potency, µM (highest dose often 57 µM), inactives show top-dose activity change, negative = inhibition, actives largely listed as inhibitors; 360,000 tested, 0.72% active; AID 1745845; note: potency is the fitted concentration of half-maximal effect; % is set by controls: 0 for no effect and ±100 for the full control effect; nearly all actives have a fitted effect of over 55% in size
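qHTS (up to 57 uM final) was run with 24 h compound exposure of reporter cells at 37 °C. Each well was multiplexed: SteadyGlo luminescence measured ATXN2-luciferase expression after a fluorogenic Gly-Phe-AFC viability readout (25 uM final).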
SW480 rerep – DNA re-replication induction in SW480 cells. AID 624297. Potency, µM (series often up to 46.1 µM), inactives show top-dose re-replication activation, actives largely listed as activators. SW480 DNA re-replication, Hoechst DNA content imaging, 48 h. 340,000 tested, 1.8% active; note: potency is the fitted concentration of half-maximal effect; % of control where 0% means no effect; nearly all actives have a fitted effect of over 55% in size
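Compounds, transferred as 23 nL by pin tool, were incubated with cells for 48 hr; DNA content per nucleus was then quantified by Hoechst staining and fluorescence plate imaging.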
S2 tox – cell viability loss in ATXN counter-screen. S2 cells (HEK-293 line with an ATXN2-luciferase reporter) viability, CellTiter-Fluor protease fluorescence, 24 h. 400,000 tested, 0.49% active. Potency, µM (series often up to 56.7 µM), usual class: cytotoxic. AID 651635; note: potency is the fitted concentration of half-maximal effect; nearly all actives have a fitted effect of over 40% in size
MCF10A rerep – DNA re-replication induction in MCF 10a cells. MCF 10A DNA re-replication, Hoechst nuclear intensity, 48 h. Potency, µM (titrated, usually from 46.1 µM), without a hit: at the top dose activity, positive = re-replication, hits mostly activators. 350,000 tested, 2.9% active; note: potency is the fitted concentration of half-maximal effect; % of control where 0% means no effect; nearly all actives have a fitted effect of over 50% in size
IL-1B inflam inh – blocks inflammasome-driven IL-1 beta release; 360,000 tested, 4.7% active; activity change, % at 57.5 µM; THP-1 LPS/ATP IL-1B secretion, AlphaLISA, 16 h; active compounds read low; in the data active = activity change below about -50%; inconclusive = mostly about -30% to -49%; note: % is set by controls: 0 for no effect and ±100 for the full control effect
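THP-1 cells pretreated 1 hr with compounds (up to 57.5 uM final), then stimulated with LPS (250 ng/mL final) plus ATP (1.25 mM final); secreted IL-1B measured by AlphaLISA after 16 hr, decreased signal indicating inhibition.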
PINK1 modulator – modulators of PINK1 expression; AID 624263; Potency, µM (doses to about 76.6 µM), without a hit: at the top dose activation (PINK1 increase), actives largely listed as activators; PINK1 immunofluorescence, high-content cytometry, 24 h; 410,000 tested, 0.2% active; active = well fitted activation curve with a large enough effect; inconclusive = small, poorly fitted or top-dose-only effect; cell line not stated here; note: potency is the fitted concentration of half-maximal effect; % of control where 0% means no effect; nearly all actives have a fitted effect of over 65% in size
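A stable cell line was treated with compounds at 5 concentrations for 24 hours, with CCCP as control. PINK1 levels and mitochondrial localization were measured by immunofluorescence with mitochondrial, cell and nuclear markers after fixation, read by laser-scanning cytometry.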
* hit, by the source's call; [ ] = dose if it differs, or a comment. Unless noted, calls come from the whole dose curve; as a rule, active = well fitted curve in the direction sought with a large enough effect; inconclusive = small, poorly fitted or top-dose-only effect, or another doubt; inactive = no such curve, though single readings can be large; an effect the other way counts as inactive or inconclusive.

Results for CCCCC[C@H]1CCCCC[C@H](O)C[C@@H](O)[C@H](O)/C=C/C(=O)O1 ?
ATXN2 expr inh: -22.7%; S2 tox: inactive; IL-1B inflam inh: inconclusive; PINK1 modulator: 3.2%

Results for CN(C)c1ccc(/C=C/C=C2/C(=O)NC(=O)N(c3ccccc3)C2=O)cc1 ?
ATXN2 expr inh: inconclusive; SW480 rerep: inconclusive; MCF10A rerep: inconclusive; IL-1B inflam inh: -106.7*; PINK1 modulator: 19.1%

How did CCC1CN2CCc3cc(OC)c(OC)cc3C2CC1CC1NCCc2c1[nH]c1ccc(O)cc21 (stereo not given) do in these assays?
ATXN2 expr inh: 0.0075µM*; SW480 rerep: inconclusive; S2 tox: inconclusive; MCF10A rerep: inconclusive; IL-1B inflam inh: -101.3*; PINK1 modulator: -4.2%

How did c1cc2c(cc1C1OC[C@@H]3C(c4ccc5c(c4)OCO5)OCC13)OCO2 (stereo not given in full) do in these assays?
PINK1 modulator: -0.1%

What do the screens show for `C=C1C(=O)OC2C1CCC(C)C1(O)C=CC(=O)C21C` (stereo not given)?
ATXN2 expr inh: 11.2µM*; SW480 rerep: inconclusive; S2 tox: 11.2µM*; MCF10A rerep: inconclusive; IL-1B inflam inh: -108.6*; PINK1 modulator: inconclusive

How did Clc1ccc([C@@H](OCCN2CCCCC2)c2ccccc2)cc1 do in these assays?
SW480 rerep: 3.6%[20.6 µM]; MCF10A rerep: 10.7%[20.6 µM]

What do the screens show for `COc1ccccc1Sc1ccccc1CC(C)N` (stereo not given)?
ATXN2 expr inh: -18.3%; SW480 rerep: inconclusive; S2 tox: inactive; MCF10A rerep: inconclusive; IL-1B inflam inh: -55.9*; PINK1 modulator: 4.3%

How did Clc1ccc(C(OCCN2CCCCC2)c2ccccc2)cc1 (stereo not given) do in these assays?
ATXN2 expr inh: inconclusive; SW480 rerep: 2.2%; S2 tox: inconclusive; MCF10A rerep: -2.3%; IL-1B inflam inh: -51.4*; PINK1 modulator: 1.3%

Results for CCCCn1c(O)c(C(=O)/C=C/c2ccc3c(c2)OCO3)c(=O)[nH]c1=O ?
ATXN2 expr inh: -29.9%; SW480 rerep: inconclusive; S2 tox: inactive; MCF10A rerep: inconclusive; IL-1B inflam inh: -73.2*; PINK1 modulator: -1.4%

Results for NC(Cc1ccc(C(F)(F)F)cc1)c1csc(Nc2nncc3ccccc23)n1 (stereo not given) ?
ATXN2 expr inh: inconclusive; S2 tox: inconclusive; IL-1B inflam inh: -66.5*; PINK1 modulator: -1.2%

How did Cc1ccc(C=C2C(Cl)=C(Cl)C(Cl)=C2Cl)cc1 do in these assays?
ATXN2 expr inh: -0.9%; SW480 rerep: inconclusive; S2 tox: inactive; MCF10A rerep: inconclusive; IL-1B inflam inh: -5.6; PINK1 modulator: -1.4%

What do the screens show for `ClCCCN1CCN(c2cccc(Cl)c2)CC1`?
ATXN2 expr inh: 0.2%; S2 tox: inactive

Results for C[C@]12CC[C@@H](O)CC1=CCC1C2CC[C@@]2(C)C1CC[C@@H]2N (stereo not given in full) ?
ATXN2 expr inh: -0.7%; SW480 rerep: inconclusive; S2 tox: inactive; MCF10A rerep: inconclusive; IL-1B inflam inh: 11.7; PINK1 modulator: -0.5%

How did CN1C(=O)/C(=C/C=C/c2ccco2)C(=O)NC1=S do in these assays?
ATXN2 expr inh: 3.0%; SW480 rerep: inconclusive; S2 tox: inactive; MCF10A rerep: 8.8%; IL-1B inflam inh: 0.0; PINK1 modulator: 13.2%

How did CCNc1cc(N2CCN(C)CC2)ccc1[N+](=O)[O-] do in these assays?
ATXN2 expr inh: -21.4%[2.22 µM]; SW480 rerep: -45.3%[1.84 µM]; S2 tox: inconclusive; MCF10A rerep: -24.2%; IL-1B inflam inh: 19.2; PINK1 modulator: -0.4%

Results for CC1=CC2OC3CC4OC(=O)C=CC=CC(=O)OCCC(C)C(O)C(=O)OCC2(CC1)C4(C)C31CO1 (stereo not given) ?
ATXN2 expr inh: inconclusive; SW480 rerep: inconclusive; S2 tox: 0.0844µM*; MCF10A rerep: 12.0%; IL-1B inflam inh: -103.0*; PINK1 modulator: -7.2%

Results for COc1cccc(CNCCc2c[nH]c3ccccc23)c1OC ?
ATXN2 expr inh: -12.4%; SW480 rerep: -1.6%; S2 tox: inactive; MCF10A rerep: 6.2%; IL-1B inflam inh: 12.1; PINK1 modulator: 2.4%

How did C[C@]12CC[C@H](N)CC1=CCC1C2CC[C@@]2(C)C1CC[C@@H]2O (stereo not given in full) do in these assays?
ATXN2 expr inh: -0.1%; SW480 rerep: 18.4µM*; S2 tox: inactive; MCF10A rerep: inconclusive; IL-1B inflam inh: -11.6; PINK1 modulator: -3.0%

What do the screens show for `COc1cc2c(cc1/C=C/[N+](=O)[O-])OCO2`?
ATXN2 expr inh: -8.0%[11.3 µM]; SW480 rerep: inconclusive; S2 tox: 28.2µM*; MCF10A rerep: inconclusive; IL-1B inflam inh: -10.6; PINK1 modulator: -2.1%

What do the screens show for `COc1ccc(-c2c3c(nc4sc5c(Cl)nc(C)nc5c24)CCC3)cc1`?
ATXN2 expr inh: -32.4%; SW480 rerep: -2.1%; S2 tox: inconclusive; MCF10A rerep: inconclusive; IL-1B inflam inh: 6.1; PINK1 modulator: 0.9%

What do the screens show for `CC1(C)CC2CC(C)(CN2S(=O)(=O)c2cccc(C(=O)OCC(=O)NC(N)=O)c2)C1` (stereo not given)?
ATXN2 expr inh: 6.8%; SW480 rerep: inconclusive; S2 tox: inactive; MCF10A rerep: -6.4%; IL-1B inflam inh: 38.7; PINK1 modulator: 2.6%

Results for COc1ccc(NC2=NC(C)(C)CS2)cc1 ?
ATXN2 expr inh: 0.4%[11.3 µM]; SW480 rerep: -0.4%; S2 tox: inactive; MCF10A rerep: 5.0%; IL-1B inflam inh: -54.5*; PINK1 modulator: 1.8%

How did COC(=O)C1CN(C#N)N(c2ccc(Cl)cc2)C12c1ccccc1-c1ccccc12 (stereo not given) do in these assays?
ATXN2 expr inh: 3.98µM*; SW480 rerep: 3.26µM*; S2 tox: 3.98µM*; MCF10A rerep: 7.08µM*; IL-1B inflam inh: -97.0*; PINK1 modulator: -1.8%

How did CCOC(=O)c1ccccc1OC(=O)NNc1ccccc1 do in these assays?
ATXN2 expr inh: inconclusive; SW480 rerep: -6.7%; S2 tox: inconclusive; MCF10A rerep: 3.6%; IL-1B inflam inh: 0.3; PINK1 modulator: 10.3%

What do the screens show for `O=[N+]([O-])c1ccc(-c2ccccc2)c([As](=O)(O)O)c1`?
SW480 rerep: 15.8%; S2 tox: inconclusive; MCF10A rerep: 23.1µM*; IL-1B inflam inh: -18.3; PINK1 modulator: 4.2%

How did COc1ccc(NC(=O)CCOc2cc(C)ccc2C)cc1S(=O)(=O)N1CCCCC1 do in these assays?
ATXN2 expr inh: -24.2%; SW480 rerep: 0.9%; S2 tox: inconclusive; MCF10A rerep: inconclusive; IL-1B inflam inh: -53.7*; PINK1 modulator: 3.7%

How did COc1ccc(/C=C/C(=O)c2c(O)n(CCC3=CCCCC3)c(=O)[nH]c2=O)cc1 do in these assays?
ATXN2 expr inh: inconclusive; SW480 rerep: -1.3%; S2 tox: inactive; MCF10A rerep: 7.31µM*; IL-1B inflam inh: -16.0; PINK1 modulator: -3.4%

Results for NS(=O)(=O)c1ccc(N=Cc2c(O)n(C3CCCCC3)c(=O)n(C3CCCCC3)c2=O)cc1 ?
ATXN2 expr inh: inconclusive; SW480 rerep: -1.9%; MCF10A rerep: -3.3%; IL-1B inflam inh: -100.5*; PINK1 modulator: 8.9%[38.3 µM]
